Results on 62 compounds are retold here after PubChem BioAssay AID504444 (National Center for Advancing Translational Sciences (NCATS), 2011).

Each structure is given as a SMILES string. Screen size: about 360,000 compounds; about 7,500 (2.1%) were called active. Another 20% or so got no clear call; they are omitted. For the sample, actives were picked, then their nearest neighbours and some compounds at random. Values without a mark were called inactive. The call rests on the fitted dose curve; in most records, active means well fitted inhibition curve with a large enough effect; inconclusive means small, poorly fitted or top-dose-only effect, or effect the other way; inactive means flat fitted curve, though single readings scatter.
On the % scale 0 is the no-effect control and ±100 the full control effect; potency means the concentration at half of the fitted maximal effect.

The nature of the assay: Nrf2 qHTS screen for inhibitors. Further: nearly all actives have a fitted effect of over 60% in size. As to conditions: A549 ARE-Fluc reporter, luciferase luminescence, 18-24 h; series mostly up to 46 µM; activity change, negative = inhibition: at the top concentration. The essentials:
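In this cell-based qHTS, ARE-driven firefly luciferase in A549 cells reports Nrf2 activity; the luminescent signal after BugLite lysis is the measured value, with a prior CellTiter-Fluor read for cell health.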
(In general: qHTS replaces the single test concentration by a dilution series.)
With `COc1cc(C(=O)NCC(c2ccco2)N2CCCC2)ccc1OCc1ccccc1` (configuration not stated), the “activity change, negative = inhibition” value is 7.02%.
Consider `CCOC(=O)c1c(C)[nH]c(C)c1S(=O)(=O)N(C)CC(=O)N1CCN(c2ccccc2)CC1`, for which the “activity change, negative = inhibition” value is -24.4%.
Same read-out and setting: under `Cc1ccc(C(=O)NC2CCN(C#N)CC2)cc1` stands 7.04%.
Take `CCCCOc1ccc(-c2ncc(C(=O)OCC)c(N)n2)cc1`: the “activity change, negative = inhibition” value is -13.9%.
Take `CCOc1ccc(-c2n[nH]c3c2C(c2ccccc2OC)N(c2ccc(Br)cc2)C3=O)cc1` (configuration not stated): the “activity change, negative = inhibition” value is -90.3%.
With `COCc1cc(=O)n2[nH]c(C)c(-c3ccccc3)c2n1`, the “activity change, negative = inhibition” value is -21.7%.
As for `Cc1cc2n(n1)C(c1cc(C(C)(C)C)c(O)cc1O)Nc1ccccc1-2` (configuration not stated), the Potency result was “inactive”.
For `Cc1ccc(NC(=O)CCC(=O)N2CCC(c3ccccc3)=N2)cc1S(=O)(=O)N1CCCCC1`, the “activity change, negative = inhibition” value is -25.3%.
For `O=C(C1CCCN(S(=O)(=O)c2ccccc2)C1)N1CCN(c2ccc(F)cc2)CC1` (configuration not stated), the Potency is 23.1 µM (active).
Turning to `O=C(Nc1ccc(Cl)cc1)c1cccc(OC(=S)N2CCOCC2)c1`, the Potency was 23.1 µM (active).
For `CCOC(=O)c1ccccc1NC(=O)CSc1nc2c(sc(=S)n2CC)c(=O)[nH]1`, the “activity change, negative = inhibition” value was -13.5%.
Take `COc1cccc(Cn2c(SCc3ccc(C(=O)N4CCC(C)CC4)cc3)nc3ccncc32)c1`: the Potency was 20.6 µM (active).
With `CCc1cccc(NC(=O)CN(c2ccc(C)c(C)c2)S(=O)(=O)c2ccsc2C(=O)OC)c1`, the “activity change, negative = inhibition” value is 2.91%.
For `COc1ccccc1S(=O)(=O)NCc1ccc(C(=O)N(C)Cc2ccc(F)cc2)cc1`, the Potency is 23.1 µM (active).
In the case of `CN(C)c1ccc(/C=N\S(=O)(=O)c2ccccc2)cc1`, the “activity change, negative = inhibition” value is 0.274%.
On to `COCCOC(=O)C1=C(C)NC(=O)NC1c1ccc(Cl)cc1` (configuration not stated), for which the “activity change, negative = inhibition” value is -1.05%.
Take `CCOc1ccccc1NC(=S)C(=C([O-])c1ccc2c(c1)OCCO2)[n+]1ccc(CC)cc1`: the “activity change, negative = inhibition” value is 4.22%.
For `CSc1ccc(CCNC(=O)c2cnn(-c3ccccc3)c2-n2cccc2)cc1`, the “activity change, negative = inhibition” value is -8.32%.
`NC(=O)c1ccc(NC(=O)COC(=O)c2c3c(nc4ccccc24)/C(=C\c2ccc4c(c2)OCO4)CCC3)cc1`: the Potency was 14.6 µM (active).
As to `CNC(=O)c1ccsc1NC(=O)c1ccc(S(=O)(=O)N2CCOCC2)cc1`, the “activity change, negative = inhibition” value is -27.8%.
As for `CCCCn1c(SCc2ncc(-c3ccccc3)o2)nc2cc(S(N)(=O)=O)ccc21`, the Potency was 14.6 µM (active).
Still for that read-out and setting: the same measure for `CC(C)(C)c1cc(C(=O)N/N=C/c2ccc([N+](=O)[O-])s2)n[nH]1`: 20.6 µM (active).
Take `Cc1cccc(C(C)C)c1NC(=O)C(NS(=O)(=O)c1cccc2nsnc12)c1ccccc1` (configuration not stated): the “activity change, negative = inhibition” value was 4.2%.
With `Cc1ccc(S(=O)(=O)/N=C(\N)c2ccc(F)cc2)cc1`, the “activity change, negative = inhibition” value is 8.96%.
Consider `FC(F)(F)c1cc(Nc2nc3ccccc3c3nncn23)ccc1Cl`, for which the “activity change, negative = inhibition” value is -2.38%.
Same read-out and setting: under `O=C1OC(OC(=O)c2ccccc2Br)C(N2CCOCC2)=C1Cl` (configuration not stated) stands -22.5%; under `CCCn1c(NCc2ccc(N(CC)CC)cc2)nc2ccccc21`, 1.93%.
`CCOC(=O)c1ccc(NC(=O)c2nc[nH]c2C(=O)NCc2ccccc2)cc1`: the “activity change, negative = inhibition” value was -19.4%.
Same read-out and setting: the same measure for `CC(=O)c1ccc(NC(=O)c2nc3nc(C)cc(C(F)F)n3n2)cc1`: 9.64%.
For `Cn1nccc1CNC(=O)c1ccnn1C`, the “activity change, negative = inhibition” value is -3.22%.
On to `CC(=O)c1ccccc1NC(=O)C1CC(=O)N(c2ccc3c(c2)OCCO3)C1` (configuration not stated), for which the “activity change, negative = inhibition” value is 15.8%.
With `C=CCNC(=O)c1ccccc1NC(=O)c1ccc(Cl)c(S(=O)(=O)Nc2cccc(C)c2C)c1`, the Potency is 9.2 µM (active).
`O=C(CN1CCN(c2ccccn2)CC1)Nc1ccc(Br)cc1`: the “activity change, negative = inhibition” value is -6.26%.
Take `CN(NS(=O)(=O)c1cccs1)c1ncc(C(F)(F)F)cc1Cl`: the “activity change, negative = inhibition” value was -11.9%.
Regarding `Clc1ccc(CSc2nncn3c2cc2occc23)cc1`, the “activity change, negative = inhibition” value was -25.8%.
As to `COc1ccccc1N1CCN(S(=O)(=O)c2ccc(Cl)cc2)CC1`, the “activity change, negative = inhibition” value is -28.2%.
Still for that read-out and setting: the same measure for `Cc1cc2c(s1)c1cnn(Cc3cc(F)c(Cl)cc3Cl)c(=O)c1n2C`: 5.03%.
On the same count and under the same terms, the same measure for `N#CCSc1nc2c(c(=O)n1Cc1ccccc1)C1(CCCC1)Cc1ccccc1-2`: 10.3%; for `COc1ccc(NC(C)=O)cc1NC(=O)CN1CCN(c2ccccn2)CC1`: -3.38%; for `CCOC(=O)c1c(C)oc2nc(C)nc(N(CC(C)C)CC(C)C)c12`: -23.4%.
On to `COc1cc(CN(CC2CCCO2)C(=O)c2ccccc2F)cc(OC)c1OC` (configuration not stated), for which the “activity change, negative = inhibition” value was -4.81%.
Turning to `C[C@H](CO)N1C[C@H](C)[C@@H](CN(C)Cc2ccc(-c3ccccc3)cc2)Oc2ccc(NC(=O)Cn3cnnn3)cc2C1=O`, the “activity change, negative = inhibition” value is 0.445%.
`COc1ccc(C(=O)C[n+]2ccc(N)c(C)c2C)cc1`: the Potency is 5.8 µM (active).
As for `COc1ccc(OC)c(NC(=O)CSc2nc3ccccc3nc2N2CCCCC2)c1`, the “activity change, negative = inhibition” value is -8.4%.
Take `CC1=C(c2ccc(C)c(C)c2)S(=O)(=O)NC1=NCc1ccccc1Cl`: the Potency is 23.1 µM (active).
Still for that read-out and setting: the same measure for `CC1(C)CC(N2CCN(C(c3ccccc3)c3ccccc3)CC2)=CC(=[N+]2CCCCC2)C1`: 7.31 µM (active).
In the case of `O=[S+]([O-])(c1ccc(OC(F)(F)F)cc1)N1CCN([S+](=O)([O-])c2ccc3c(c2)OCCO3)CC1`, the “activity change, negative = inhibition” value is 16.6%.
With `CCOc1ccc(C(=O)/C=C/c2cn(CC(O)CN3CCCCCC3)c3ccccc23)cc1` (configuration not stated), the “activity change, negative = inhibition” value was 22.8%.
In the case of `Cc1[nH]c(=O)c(C(=O)/C=C/c2ccccc2)c2c1CCCC2`, the Potency was 20.6 µM (active).
With `COc1ccc2c(c1)c(N1CCCC1=O)c(C(=O)Nc1ccccc1C(F)(F)F)n2C`, the “activity change, negative = inhibition” value was 25.9%.
With `COc1ccc(-c2cc(C(F)(F)F)n3nc(-c4ccccc4)cc3n2)cc1OC`, the “activity change, negative = inhibition” value was -2.55%.
For the compound `CC1CN(C(=O)N2CCC(C(=O)NCc3cccs3)CC2)c2ccccc2O1` (configuration not stated), the “activity change, negative = inhibition” value is -14%.
Take `COCCOC(=O)c1[nH]c2c(c1C)C(=O)CC(c1ccc(OC)cc1)C2` (configuration not stated): the “activity change, negative = inhibition” value is 3.14%.
With `CCOc1ccc(NC(=O)c2c(NC(=O)Cc3ccccc3)sc3c2CCC(C)C3)cc1` (configuration not stated), the “activity change, negative = inhibition” value was -14.5%.
As for `COc1ccc(NS(=O)(=O)c2cccc(C(=O)NCCc3ccc(S(N)(=O)=O)cc3)c2)cc1`, the “activity change, negative = inhibition” value is 5.04%.
Still for that read-out and setting: under `COc1ccccc1-c1sc2ccccc2c1-c1ccc(Br)nc1` stands 4.2%; under `O=C(OCCOc1ccccc1F)c1cc(S(=O)(=O)N2CCOCC2)ccc1F`, -14.5%; under `C/C(=N\NC(=O)Cc1ccc(F)cc1)c1ccc(F)cc1`, -2.05%.
For `CCc1cc2c(N3CCN(c4nnc(CC)s4)CC3)ncnc2s1`, the Potency was 23.1 µM (active).
Turning to `COc1ccc(S(=O)(=O)N2CCCCCC2)cc1NC(=O)Cc1ccc(OC)c(OC)c1`, the “activity change, negative = inhibition” value is -5.21%.
Turning to `COc1cc(/C=N/NC(=O)c2ccoc2C)ccc1OCCN1CCCCC1`, the “activity change, negative = inhibition” value is -11.7%.
Take `O=C(Nc1cc(S(=O)(=O)Nc2ccc(Cl)cc2)ccc1O)c1ccc(F)cc1F`: the “activity change, negative = inhibition” value is -0.0591%.
